# In PubChem BioAssay (NCI):
# About 79,000 compounds went through this panel and 15% of them were active in at least one assay; those are over-represented in the sample as a whole. Unmarked numbers belong to inactive results. The source made the active and inactive calls. Rule as the data show it: active = growth inhibition above about 70%; inactive = the rest.
# Columns and labels:
# [1] = NCI Yeast Anticancer Drug Screen. Data for the rad50 strain (AID 155);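 also: 0% = growth of vehicle-only cultures of the same strain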; conditions: S. cerevisiae rad50 strain growth inhibition; at 50.0 µM; active compounds read high
# Outline: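 Yeast carrying a defined DNA repair defect were exposed to test compounds, and growth was compared with vehicle-treated controls to give percent inhibition.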
# [2] = NCI Yeast Anticancer Drug Screen. Data for the mec2-1 strain (AID 157); conditions: S. cerevisiae mec2-1 strain, at 50.0 µM, active compounds read high
# Outline: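 Test agents were screened against the mec2-1 yeast strain, with defined DNA repair or cell cycle alteration. Growth was scored as inhibition against vehicle-only controls.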
# [3] = NCI Yeast Anticancer Drug Screen. Data for the sgs1 mgt1 strain (AID 161);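 also: 0% = growth of cultures given vehicle only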; conditions: S. cerevisiae sgs1 mgt1 strain, at 50.0 µM, active compounds read high
# Outline: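 Read-out: growth inhibition vs vehicle controls. Cells: mutant yeast strain deficient in DNA damage repair.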
# [4] = NCI Yeast Anticancer Drug Screen. Data for the cln2 rad14 strain (AID 165);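 also: 0% = growth equal to vehicle treated cultures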; conditions: S. cerevisiae cln2 rad14 strain, at 50.0 µM, active compounds read high
# Outline: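 Growth of compound-exposed yeast (cln2 rad14 genotype) measured and expressed as inhibition relative to vehicle.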
# [5] = NCI Yeast Anticancer Drug Screen. Data for the bub3 strain (AID 167); conditions: S. cerevisiae bub3 mutant strain, at 50.0 µM, active compounds read high
# Outline: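 Compounds were applied to a genetically altered yeast strain carrying a cell-cycle control defect. Growth inhibition was scored against vehicle-treated controls.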
# [6] = NCI Yeast Anticancer Drug Screen. Data for the mlh1 rad18 strain (AID 175); conditions: S. cerevisiae mlh1 rad18 strain growth inhibition; at 50.0 µM; active compounds read high
# Outline: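 In this whole-cell yeast screen, a strain with altered DNA damage repair is challenged with compound, and its growth is measured against matched vehicle-treated controls.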
Compound,growth inhibition [1],growth inhibition [2],growth inhibition [3],growth inhibition [4],growth inhibition [5],growth inhibition [6]
C=CCSc1nc2c(=O)[nH]cnc2n1C1OC(CO)C(O)C1O (stereo not drawn),-7.35%,4%,-3.1%,-0.35%,-8.1%,-12.7%
Cc1ccc(NC(=O)CC(=O)n2nc(-c3ccccc3)c(N=Nc3ccc(Cl)cc3)c2-c2ccccc2)cc1,9.95%,4%,13.9%,22.7%,46%,37.7%
COC(=O)/C(=N\N)C(C(=O)C(=O)Nc1cc(Cl)ccc1Cl)c1nc2ccc([N+](=O)[O-])cc2[nH]c1=O (stereo not drawn),13.1%,6.6%,-6.15%,-20.2%,25.9%,12.7%
CC(=O)NCC1(c2ccccc2)CCN(CC2COc3ccccc3O2)CC1 (stereo not drawn),-15.3%,-16.4%,-15.2%,16%,17.1%,9.45%
CCn1c2ccccc2c2ccc(N=Cc3ccc4ccccc4c3)cc21,5.65%,-2.3%,-7.3%,-14%,14.3%,1.3%
C=CCNC(=S)NNC(=O)c1ccncc1,-19.8%,-10.3%,-21.6%,-82.8%,2.4%,-23.8%
CN(C)C=Nc1cccc2cnccc12,24.7%,3.4%,14.5%,21.2%,13.1%,-16.7%
CCCCCCNC(C)=O,13.6%,5.7%,11.9%,5.7%,-5.5%,-0.55%
NC(=S)NNC(=O)c1ccccc1,-16.7%,-10.6%,-2.25%,9.65%,6.75%,-2.55%
O=C(CCCCC(=O)Oc1ccc([N+](=O)[O-])cc1)Oc1ccc([N+](=O)[O-])cc1,10.9%,3.25%,13.3%,32%,3.4%,33%
Cc1ccc(S(=O)(=O)OC/C(=C(/c2ccccc2)c2ccc(Cl)cc2)c2ccccc2)cc1,96.8% (active),97.5% (active),95.8% (active),87.3% (active),95.3% (active),96.6% (active)
O=C1NN2CCN=C2c2ccccc21,-60.5%,-30%,-22.7%,-16.4%,-6.5%,-16.4%
COc1ccc(Cl)cc1NC(=O)Nc1cccc(C(C)=O)c1,-4.55%,16.6%,11.3%,-13.3%,17.9%,31.4%
COc1cc(OC)c(C(C)=O)c(C(C)=O)c1,-15.8%,-13.6%,-13.6%,-5.3%,-10.6%,-2.55%
NNC(=O)/C(NC(=O)c1ccccc1)=C(\N)c1cccc([N+](=O)[O-])c1,-34.4%,-30.4%,11.7%,3.25%,-13.1%,0.9%
CC(=O)NC1c2ccccc2C(C)(C)C12CCC1(CC2)OCCO1 (stereo not drawn),-33.5%,-17.1%,-4.8%,0.05%,-3.8%,-40.8%
COC(=O)/C=C/C(=O)OC,9.75%,14.4%,19.4%,9.3%,9.45%,6.6%
CC(C)(C)OC(=O)N(CCCN)CCCCN(CCCN)C(=O)OC(C)(C)C,8.45%,-9.5%,5.25%,12.8%,-5.55%,-62%
COc1ccc(CN2COc3c(ccc4ccccc34)C2)cc1,36.1%,22.9%,31.1%,17.4%,12.6%,30.9%

Compound,growth inhibition [1],growth inhibition [2],growth inhibition [3],growth inhibition [4],growth inhibition [5],growth inhibition [6]
CCC(=O)OC1CCC(OC(=O)CC)CC1 (stereo not drawn),7.3%,9.8%,2.45%,-1.9%,-6.05%,-6.2%
CN(C)Cc1cc(C(=O)/C=C/c2ccc(Cl)cc2Cl)cc(CN(C)C)c1O,6.4%,-12.8%,8.55%,-51.4%,8.85%,13.8%
COc1c(C=O)c2c(c(OC)c1OC)-c1ccc(OC)c(=O)cc1[C@@H](NC(C)=O)CC2,12.5%,-9.6%,-0.25%,7.15%,2.9%,-0.95%
O=C(O)COc1ccc(/C=C2\SC(=S)NC2=O)cc1,-3.9%,-8.3%,1.6%,-36.5%,18.9%,-12.2%
C=CCOC(=O)C1CC=CCC1C(=O)OCC=C (stereo not drawn),-17.6%,-26.9%,-17.9%,-15.2%,-3.95%,-9.8%
CC1=C(C)C2(C)C(C)C2(C)C1C (stereo not drawn),-5.8%,-13.3%,17.9%,20.6%,35%,-1.7%
CC(/C=C1\N=C(c2ccccc2)OC1=O)=C\c1ccccc1,-40%,-22.1%,-33.5%,9.2%,-35.4%,-28.9%
CC(C)=C1C(=O)C[C@]2(C)C/C=C(\C)CC/C=C(\C)CC[C@@H]12,39.5%,40.9%,62.5%,46.2%,58.9%,38.8%
O=C1Sc2ccccc2Cn2cccc21,-1.7%,13%,13.3%,-19.6%,-6.3%,8.7%
C/C(=N/Nc1ccc([N+](=O)[O-])cc1[N+](=O)[O-])c1ccccc1,-4.25%,-13.2%,-12.7%,-13.8%,1%,-11%
O=C1c2cccc3cccc(c23)C(=O)N1CCO,50.6%,22.2%,39.9%,17.9%,16.2%,33.2%
NC(=O)C(C1=CCCCC1)c1ccccc1 (stereo not drawn),3.25%,-1.3%,2.1%,3.15%,1.95%,0.9%
CC1C(c2ccccc2O)c2cc3c(cc2OC1N1CCOCC1)OCO3 (stereo not drawn),-24.9%,-13.6%,7.45%,-5.75%,-18.2%,-29.1%
O=S(=O)(c1ccccc1)c1cccc2c1NCCC2,34.9%,-1.75%,34.4%,8.4%,62.3%,43.6%
O=C1CCCc2cc3c(cc21)CC1(C3)Cc2cc3c(cc2C1)C(=O)CCC3,-8.8%,-7.25%,-5.8%,-10.3%,-11.2%,-9%
O=C(OCCN1CCCCC1)C(c1ccccc1)C1(O)CCSCC1 (stereo not drawn),9.6%,22.9%,32.6%,25.9%,17.9%,5.15%
Cc1nc2c(=O)n(C)c(=O)n(C)c2nc1CCC(=O)O,-16.1%,-3.9%,-1.4%,-52.5%,5.2%,-5.6%
CCc1c(C)nc2cc(-c3cc(C)n4c(=O)c(CC)c(C)nc4c3)cc(C)n2c1=O,1.6%,9.95%,-12.7%,1.2%,3.2%,3.95%
C/C(CC(C)C)=N/Nc1ccc([N+](=O)[O-])cc1[N+](=O)[O-],5.85%,-2.05%,2.65%,-42.6%,19.9%,26.8%
